system: not listed separately; experiment: binders of probe aHhip on microarray, primary screen, stem cell growth factor project, biochemical, small-molecule microarray, fluorescence 635/667 (AID 1087); details: higher = more signal;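 note: score merges spot fluorescence at 667nm with spot signal to noise ratio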

Compound | composite z-score
CCOC(=O)N1C(c2ccc(OCCCO)cc2)=NC(C(=O)OC)N1C(=O)OCC (centres undefined) | -0.347
COCCCNC(=O)[C@@]1(Cc2ccccc2I)c2ccccc2C(=O)N(Cc2ccccc2)[C@H]1c1ccc(CO)cc1 | 0.0695
COc1ccc(C#Cc2ccc3c(c2)[C@]2(C(=O)N3)[C@H](C(=O)N3CCN(c4ncccn4)CC3)[C@H]3C(=O)O[C@H](c4ccccc4)[C@H](c4ccccc4)N3[C@@H]2c2ccc(O)cc2)cc1 | -0.353
CN(C)CCCC[C@@H]1NC(=O)[C@@H]2C[C@H](C(=O)NCc3ccc(F)cc3)[C@H](c3cccc(OCCO)c3)N2C1=O | -0.41
O=C1O[C@@H](c2ccccc2)[C@@H](c2ccccc2)N2[C@@H](c3ccc(O)cc3)[C@]3(C(=O)Nc4ccc(C#CCCO)cc43)[C@@H](C(=O)O)[C@H]12 | 1.69
CC(C)NC(=O)[C@@]1(c2ccc([N+](=O)[O-])cc2)CC(=O)N(C(C)C)[C@@H]1c1ccc(CO)cc1 | -0.256
C=CCC(OC(C)=O)[C@@H]1[C@@H](N(Cc2ccc(-c3cccc(C(F)(F)F)c3)o2)C(=O)Cc2ccc(OC)cc2)c2cc(OCCCO)ccc2N1C(=O)Cc1ccc(OC)cc1 (some centres undefined) | -0.16
C[n+]1ccc2ccc(O)cc2c1 | -0.0994
C=C(CCCC)/C(=C/C[C@H](OC(C)=O)c1ccc(CO)o1)c1cc(C(=O)OC)ccc1OC | -0.0618
COCCOC(=O)N1C(=O)[C@@]2(c3cc(C#Cc4ccc(OC)cc4)ccc31)[C@H](c1ccc(OCCO)cc1)N1[C@H](c3ccccc3)[C@H](c3ccccc3)OC(=O)[C@H]1[C@@H]2C(=O)N1CCc2cc(OC)c(OC)cc2C1 | 0.232
CC(C)C(O)C1C=CC2C(=O)N(C)C(=O)C2N1N1CCCCC1 (centres undefined) | -0.0391
CCN(CC)c1ccc(N2CC=CC34O[C@@H]5C=CCOC(=O)[C@@H]5[C@H]3C(=O)N(CCCCCO)[C@@H]4C2=O)cc1 (some centres undefined) | -0.0618
Cc1cc(C)c(C(O)C2C=CC3C(=O)NC(=O)C3N2Nc2ccccn2)c(C)c1 (centres undefined) | 0.0373

system: PRMT1 (protein arginine N-methyltransferase 1); experiment: PRMT1 binders on small-molecule microarrays, primary screen, biochemical, small-molecule microarray, 635 nm fluorescence (AID 1088); details: small-molecule microarray binding, higher = more signal;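 note: binding of Prmt1 protein to compounds spotted on small-molecule microarray slides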

Compound | composite z-score
O=C1c2ccccc2[C@](Cc2ccccc2I)(C(=O)O)[C@H](c2ccc(CO)cc2)N1Cc1ccccc1C(F)(F)F | 1.12
C=CCN1C(=O)[C@@]2(O[C@@H](CCO)[C@H]([Si](C)(C)c3ccc(OC)cc3)[C@H]2C)c2cc(NC(C)=O)ccc21 | 1.15
O=C1O[C@@H](c2ccccc2)[C@@H](c2ccccc2)N2[C@@H](c3ccc(O)cc3)[C@]3(C(=O)Nc4ccccc43)[C@@H](C(=O)NC[C@H](O)c3ccccc3)[C@H]12 | 0.867
C=C(CCCC)C(=O)CC[C@@H](OC(=O)c1ccccc1-c1ccccc1C(=O)O)c1ccc(CO)o1 | 1.56
COCCOC(=O)N1C(=O)[C@@]2(c3cc(C#CCCO)ccc31)[C@H](c1ccc(O)cc1)N1[C@H](c3ccccc3)[C@H](c3ccccc3)OC(=O)[C@H]1[C@@H]2C(=O)N1CCCCCCC1 | 1.54
O=C(NCC(O)CO)[C@]1(CCS(=O)(=O)c2ccccc2)N=C(c2ccc(OCCCO)cc2)O[C@@H]1c1ccccc1 (some centres undefined) | -0.214
CC(C)NC(=O)[C@@H]1c2ccccc2C(=O)N(C2CCCCC2)[C@H]1c1ccc(CO)cc1 | 0.4
CCOC(=O)C=Cc1cccc(OC)c1O | 0.124
NC(=O)NCC#Cc1ccc2c(c1)[C@]1(C(=O)N2)[C@H](C(=O)NC[C@H](O)c2ccccc2)[C@H]2C(=O)O[C@H](c3ccccc3)[C@H](c3ccccc3)N2[C@@H]1c1ccccc1OCCO | 1.53
CN1C(=O)C2C(C1=O)C1C=C(c3ccc(CO)cc3)C2C(C2CC2)N1Cc1cc2c(cc1Br)OCO2 (centres undefined) | 1.53
O=C1OCCC/C=C\[C@H]2OC34C=CCN(Cn5nnc6ccccc65)C(=O)[C@H]3N(CCCO)C(=O)[C@@H]4C12 (some centres undefined) | 1.19
CC(C)N1C(=O)c2ccccc2[C@](C)(C(=O)NC2CC2)[C@@H]1c1ccc(CO)cc1 | 1.49
O=C1C2C=CC(C(O)CCc3ccccc3)N(Nc3ccccc3)C2C(=O)N1c1ccccc1 (centres undefined) | 1.49
O=C1O[C@H](c2ccccc2)[C@H](c2ccccc2)N2[C@H]1[C@@H](C(=O)N1CCCCCCC1)[C@]1(C(=O)Nc3ccc(C#CC4=CCCCC4)cc31)[C@H]2c1ccc(O)cc1 | 1.56
CC(C)OC(=O)C1=CCC(c2cccc(Cl)c2)O1 (centres undefined) | 0.559
C=CCN1C(=O)[C@@]2(O[C@@H](CCO)[C@H]([Si](C)(C)c3ccc(OC)cc3)[C@H]2C)c2cc(N3C(=O)COc4ccccc43)ccc21 | 1.45

From PubChem BioAssay
